PostGolgi ctrl = yeast control strain growth, post-Golgi counter-screen | efflux-deficient yeast background strain, growth absorbance A615, 16 h | inhibition, % at 10 µM | 5% of 98,000 active
PostGolgi yeast = growth inhibition of a yeast mutant, post-Golgi transport screen; post-Golgi transport phenotypic cell assay; inhibition, % at 10 µM; 0.9% of 98,000 active;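 note: yeast cells grown in 1536-well plates; yeast grown about 18 h at 30C before absorbance read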
Measles CPE = protection of cells from measles virus; Measles virus-infected cells, CPE protection, absorbance; protection (pct of control), % at 4 µM; 1.5% of 140,000 active; in the data active = protection mostly above about 24%, no sharp cut-off; inactive = mostly below about 26%
MT1-MMP txn act = activates MT1-MMP transcription | AID 750 | HT1080 MT1-MMP promoter luciferase reporter, luminescence, overnight; hits give high values | 0.16% of 86,000 active | activation factor at 10 µM;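 active = activation factor of at least 2 for MT1-MMP transcription at 10 µM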
Each line names hits and unclear results; the compound was inactive in the other large screens. Rows were chosen to be rich in hits. Some 5.3% of all compounds tested hit in one or more screens of this group. Cut-off read from the data, not from the text of the source, unless noted: active = inhibition above about 30%; inactive = the rest.

Cc1ccc(NC(=O)/C(=C\c2cccnc2)NC(=O)c2ccco2)cc1	none (no result: MT1-MMP txn act)
CN1CCC2(CC1)N=C(c1ccc(F)cc1)C(=S)N2C(=O)c1ccc(C(C)(C)C)cc1	none (no result: PostGolgi ctrl, PostGolgi yeast, MT1-MMP txn act)
COC(=O)NC1CCC(NC(=O)OC)CC1 (configuration not stated)	none (no result: PostGolgi ctrl, PostGolgi yeast, MT1-MMP txn act)
COc1cc(CNc2ccc(CNc3ncn[nH]3)cc2)cc(Cl)c1OCc1ccccc1	none (no result: PostGolgi ctrl, PostGolgi yeast, MT1-MMP txn act)
O=c1cc(-c2ccccc2)[nH]n1-c1ccc([N+](=O)[O-])cc1	none (no result: MT1-MMP txn act)
Cc1ccc(Sc2oc(/C=N/n3cnnc3)cc2Br)cc1	PostGolgi ctrl 44
COc1ccc(C(C)=O)cc1COc1ccc(-n2cnnn2)cc1	none
CC(=NCCN1CCN(C(C)=C2C(=O)c3ccccc3C2=O)CC1)C1=C(O)CC(C)(C)CC1=O	none (no result: PostGolgi ctrl, PostGolgi yeast, MT1-MMP txn act)
Clc1ccsc1-c1csc(-c2cccnc2)n1	PostGolgi ctrl 85, PostGolgi yeast 81
O=C(Nc1cccnc1)c1ccc(COc2cc(Cl)ccc2Cl)o1	PostGolgi ctrl 60
CCOC(=O)C1=C(C)n2c(s/c(=C/c3cccc([N+](=O)[O-])c3)c2=O)=NC1c1ccc(O)c(OC)c1 (configuration not stated)	PostGolgi ctrl 39, PostGolgi yeast 61
O=Nc1c(O)n(Cc2ccc(Cl)cc2)c2ccccc12	none (no result: MT1-MMP txn act)
Cc1[nH]nc(-c2ccc(OCc3cnn(-c4ccccc4)c3)cc2O)c1Oc1ccccc1F	PostGolgi ctrl 42 (no result: MT1-MMP txn act)
COC(=O)[C@@H]1C[C@@]2(O)[C@@H](O)[C@@H](O)[C@@H](O)C[C@H]2N1CC1CCCCC1	none (no result: PostGolgi ctrl, PostGolgi yeast, Measles CPE)
CCC(C)c1ccc(OCCCCN2CCOCC2)cc1 (configuration not stated)	PostGolgi yeast 70
COc1ccccc1-c1cc(C(F)(F)F)nc(S(=O)(=O)CCCC(=O)N2CCCCC2C)n1 (configuration not stated)	PostGolgi ctrl 62
O=C(Nc1ccc(Cl)cc1)c1cccs1	none
NC(=S)N/N=C/c1ccc(-c2cc(Cl)cc(Cl)c2)o1	PostGolgi ctrl 68
CCOC(=O)n1c(=O)n(Cc2ccc(Cl)cc2Cl)c2ccccc21	PostGolgi ctrl 34 (no result: MT1-MMP txn act)
CCC/C=C(\CCC)C(NP(=O)(c1ccccc1)c1ccccc1)c1ccc(C(F)(F)F)cc1 (configuration not stated)	none (no result: PostGolgi ctrl, PostGolgi yeast, Measles CPE)
CCC(C)(C)n1nnnc1C(c1cc2ccc(OC)cc2[nH]c1=O)N1CCc2ccccc21 (configuration not stated)	PostGolgi ctrl 40
C=C(C)CC(NCc1ccco1)c1ccc(OC)cc1 (configuration not stated)	PostGolgi yeast 31
COCCn1nnnc1C(c1ccc(C(F)(F)F)cc1)N1CCOCC1 (configuration not stated)	none
Cc1ccc(N/C=C(/C#N)c2ccsc2)cc1C	PostGolgi ctrl 39 (no result: MT1-MMP txn act)
Oc1ccccc1-c1cc(-c2ccccc2)no1	PostGolgi ctrl 43 (no result: MT1-MMP txn act)
Cc1ccccc1CSCC(Nc1ccc(C(=O)O)cc1[N+](=O)[O-])C(=O)O (configuration not stated)	none
CCOC(=O)c1nnc(-c2ccccc2)nc1Sc1c(Cl)cccc1Cl	none
COc1ccc(/C=N/OCC(=O)N2CC3(C)CC2CC(C)(C)C3)cc1OC (configuration not stated)	Measles CPE 44 (no result: MT1-MMP txn act)
CC(=O)Nc1ccc(NC(=O)CN(c2ccc(F)cc2)S(=O)(=O)c2ccc3c(c2)OCCO3)cc1	none
O=C1c2ccccc2C(=O)N1CCCc1c[nH]c2ccc(Cl)cc12	none (no result: PostGolgi ctrl, PostGolgi yeast, MT1-MMP txn act)
Cc1ccc(CSc2nnc(-c3ccc4c(c3)OCO4)o2)cc1	none (no result: MT1-MMP txn act)
Cc1ccc(N2CC(C(=O)Nc3nccs3)CC2=O)cc1Cl (configuration not stated)	none
Cc1ccc(C(=O)OCC(=O)Nc2sc3c(c2C#N)CCC3)cc1	none (no result: PostGolgi ctrl, PostGolgi yeast, MT1-MMP txn act)
COc1cccc(-n2cnc3scc(-c4cccs4)c3c2=O)c1	none
O=S(=O)(c1cccc(-c2nc3ccccc3s2)c1)N1CCCC1	PostGolgi ctrl 34
c1ccc(Nc2nc(-c3cccnc3)cs2)nc1	none
CCCn1c(NCc2c[nH]c3ccccc23)nc2ccccc21	none
O=S(=O)(c1ccc(Cl)c(Cl)c1)c1snnc1-c1ccccc1	PostGolgi ctrl 52 (no result: MT1-MMP txn act)
CCOC(=O)c1nnc(-c2ccccc2)nc1NCc1ccc(Cl)cc1	PostGolgi ctrl 39 (no result: MT1-MMP txn act)
Cc1cccc(Nc2nc(-c3ccccn3)cs2)n1	none
COc1ccc(C2C3=C(CCCC3=O)Nc3nc(SCc4ccc(C(=O)O)cc4)nn32)cc1OC (configuration not stated)	Measles CPE 31
Cc1nn(-c2ccccc2)c2sc(C(=O)N3CCc4ccccc4C3)cc12	PostGolgi ctrl 45
CN1CCN(CCCc2c3c(cc4c2CCC4)CCC3)CC1	none (no result: PostGolgi ctrl, PostGolgi yeast, MT1-MMP txn act)
CCC(Oc1nc2ccccc2nc1-c1ccccc1NC(C)=O)C(=O)c1ccccc1 (configuration not stated)	none (no result: MT1-MMP txn act)
COC(=O)Nc1snnc1C	none
CCn1cc([N+](=O)[O-])c(C(=O)N2N=C(c3ccccc3)CC2c2ccc([N+](=O)[O-])cc2)n1 (configuration not stated)	Measles CPE 27 (no result: PostGolgi ctrl, PostGolgi yeast, MT1-MMP txn act)
NC(=S)N/N=C/c1ccc(-c2cc(Cl)ccc2Cl)o1	PostGolgi ctrl 93 (no result: MT1-MMP txn act)
Cc1ccc(Nc2nc(Nc3ccc(C)cc3)nc(SC3=NCCS3)n2)cc1	PostGolgi ctrl 38
Cc1ccc(NC(=O)ON=C2CCCC2)cc1	Measles CPE 43 (no result: PostGolgi ctrl, PostGolgi yeast, MT1-MMP txn act)

Screening data (PubChem)
